PubChem BioAssay (NCI)
The panel holds about 83,000 compounds, 20% with a hit somewhere; the sample as a whole holds those more often.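 Values shown are percent growth following 48 h exposure of cells in 96-well plates to a single concentration of compound; below 10 was considered active.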 Values without a mark were called inactive. Activity calls are given as the source filed them.

tested on: HCC-2998 colon; assay: NCI-60 one-dose screen, 48 h (100 = growth as untreated, 0 = no growth, -100 = all killed); settings: 10 µM unless noted

Compound | growth
OC(Cc1cccnc1)c1ccccc1 (stereo not drawn) | 107%
c1ccc2c(c1)[nH]c1c2cc[n+]2cc3c(cc12)CCCC3 | 24.6%
CC(CCC(=O)O)(NC(=O)c1ccc([N+](=O)[O-])cc1)C(=O)O (stereo not drawn) | 90.4%
O=Nc1ccc(O)c(=O)cc1 | 97.8%
Cn1cc(-c2csc(-c3cn(C)c4ncccc34)n2)c2cc(Br)cnc21 | 98%
O=C(N1CCC(CN=c2cc3n(-c4ccc(Cl)cc4)c4ccccc4nc-3cc2Nc2ccc(Cl)cc2)CC1)N1CC1 | -75.9% (active)
COc1ccc(C2=NNC(c3cc(Cc4ccc(O)c(C5CC(c6ccc(OC)cc6)=NN5)c4)ccc3O)C2)cc1 (stereo not drawn) | 55.5%
CCCCC(C#N)C(N)=O (stereo not drawn) | 104%
O=C(Cn1ccnc1)NC(c1ccccc1)c1ccccc1 | 97.6%
CCOC(=O)c1cc(-c2cccnc2)nc2c(Cl)cc(Cl)cc12 | 98.1%
CCOC(=O)c1c2c(c(C)n1Cc1ccc(OC)cc1)-c1nc(N)ncc1CC2 | 80.3%
CC[C@]1(O)CC2CN(CCc3c([nH]c4ccccc34)[C@@](C(=O)OC)(c3cc4c(cc3OC)N(C)[C@H]3[C@@](O)(C(=O)OC)[C@H](OC(C)=O)[C@]5(CC)C=CCN6CC[C@]43[C@@H]65)C2)C1 (stereo partly drawn) | -23.4% (active)
Cc1cc(C(C)(C)c2cc(C)c(O)c(CN(C)C)c2)cc(CN(C)C)c1O | 82.1%
Nc1ccccc1-c1ccc([N+](=O)[O-])cc1 | 29.8%
O=C(C(=O)N1CCOCC1)c1ccc(OC2OC(CO)C(O)C(O)C2O)cc1 (stereo not drawn) | 127%
COc1cc2cn3c4ccc(O)cc4nc(N)c3c2cc1OC | 27.2%
CC12CCCCC1C(C(N)=O)C(=O)O2 (stereo not drawn) | 99.6%

Compound | growth
CC1=C(C(=O)Nc2ccccc2)C(c2ccc3c(c2)OCCO3)NC(=O)N1 (stereo not drawn) | 103%
COc1cc(C2NC(c3ccc(Cl)cc3)C(C)C(=NC(=O)c3cnccn3)C2C)cc(OC)c1OC (stereo not drawn) | 129%
Fc1ccc(-c2nnc(/C=C/c3cn(-c4ccccc4)nc3-c3ccccc3)o2)cc1 | 95%
Clc1ccc([C@@H]2C[C@@H]3Cc4cc(Br)c5ccccc5c4N2O3)c(Cl)c1 | 87%
COc1ccc(Nc2ccnc(NCCCNc3ccnc4cc(Cl)ccc34)n2)cc1 | -74.9% (active)
O=C(CCc1nnc(SCc2ccccc2)s1)c1nc2ccccc2[nH]1 | 101%
O=C(CSc1nnc(Nc2ccccc2)s1)NCCc1ccc(F)cc1 | 99.3%
O=C1Nc2ccccc2C12Nc1cc(Cl)ccc1S2 (stereo not drawn) | 110%
Nc1nc(N)c([N+](=O)[O-])c(=O)[nH]1 | 103%
CC(C)C(=O)Cc1cnccn1 | 104%
CC(O)c1nc2c(c(=O)n(C)c(=O)n2C)n1C (stereo not drawn) | 103%
NC(=O)SCC(=O)Nc1ccccc1-c1ccccc1 | 95.5%
NC(N)=NC(N)=NCCCc1ccccc1 | 68.5% [100 µM]
Cn1[nH]cc(/C=N/C(N)=O)c1=O | 103%
O=C(Oc1ccc[nH]c1=O)c1cccc(Cl)c1 | 106%
Nc1nonc1-c1nc2ccccc2n1CC(=O)Nc1ccc2c(c1)COC2=O | 92.3%
